Screens deposited in PubChem by National Center for Advancing Translational Sciences (NCATS).
Shown is part of a subset that was picked to be rich in hits.
nsP2pro inh: inhibitors of chikungunya virus nsP2 protease; Q8JUX6; FRET peptide cleavage, nsP2pro, fluorescence 1 h; Potency, µM (highest dose often 24.9 µM), hits mostly inhibitors; 1.1% of 31,000 active; AID 1964107; calls by dose curve; further: nearly all actives have a fitted effect of over 60% in size
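FRET cleavage of 2.5 uM peptide 2 by 150 nM CHIKV protease domain at pH 8.0 (Tris, Tween 20). Compounds at 7 concentrations (up to 25 uM) preincubated 15 min. Fluorescence read after 1 h at room temperature.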
Numbers stand for hits; ! = repeats disagree; [ ] = another dose, or the depositor's remark.

How did Cc1cc(=O)oc2c3c(ccc12)OCN(Cc1ccc(Cl)cc1)C3 do in these assays?
nsP2pro inh: inactive

How did C=C(C)C(=O)OC1[C@@H]2C(=C)C(=O)O[C@@H]2C[C@@H](C)[C@@H]2C=CC(=O)[C@@]12C (some centres not stated) do in these assays?
nsP2pro inh: inactive

What do the screens show for `Cn1ncc(N2CCCC(CC(=O)O)C2)cc1=O` (configuration not stated)?
nsP2pro inh: inactive

What do the screens show for `CC(=O)N1CCN(c2ccc(NCc3ccc(-c4ccc(Br)cc4)o3)cc2)CC1`?
nsP2pro inh: inactive

Results for CC(=O)N[C@H]1C[C@@H](c2cc(C)c(C)cc2C)O[C@@H](C(C)(C)C)C1 ?
nsP2pro inh: inactive

How did CCCCN(Cc1ccc(C(=O)NO)cc1)C(=O)Nc1ccccc1 do in these assays?
nsP2pro inh: inactive

Results for CCc1ccc(NS(=O)(=O)c2[nH]ncc2C(=O)OC)cc1 ?
nsP2pro inh: 10µM

How did O=C(NN1C(=O)[C@@H]2[C@@H]3C=C[C@@H]([C@H]4C[C@@H]34)[C@@H]2C1=O)c1ccc(C(F)(F)F)cc1 do in these assays?
nsP2pro inh: inactive

How did CN(CC1CCOC1)C(=O)Cc1ccccc1 (configuration not stated) do in these assays?
nsP2pro inh: inactive

What do the screens show for `CC1=C(c2ccc(Cl)cc2)S(=O)(=O)N=C1N1CCC(C(=O)NCCc2ccco2)CC1`?
nsP2pro inh: 11µM

What do the screens show for `Cc1nc2c(NC3CCN(C(=O)c4cnccn4)CC3)cccn2n1`?
nsP2pro inh: 11µM

How did N=c1sc2c(n1CC(=O)c1ccc([N+](=O)[O-])cc1)CCCC2 do in these assays?
nsP2pro inh: inactive

What do the screens show for `O=C(c1ccc2c(c1)ncn2-c1ccc(Cl)cc1)N1CCCCC1`?
nsP2pro inh: inactive

Results for Cc1nnc2ccc(N3CCC(NC(=O)C(C)C)CC3)nn12 ?
nsP2pro inh: inactive

How did Cc1cc(C)nc(NC(=S)N2CCN(c3ccc(S(C)(=O)=O)cc3F)CC2)c1 do in these assays?
nsP2pro inh: inactive

How did COc1cc(C)c(-c2nc(CN3CCOC(CCN)C3)c(C)o2)cc1C (configuration not stated) do in these assays?
nsP2pro inh: inactive

What do the screens show for `Nc1ccc(C(=O)Nc2ccc(-c3nc4ccccc4[nH]3)cc2)cc1Cl`?
nsP2pro inh: inactive

Results for CCCc1c(C(C)C)nc(C(C)C)c([C@@H](C)O)c1-c1ccc(F)cc1O ?
nsP2pro inh: inactive

Results for Oc1cc(NCc2ccc(Cl)cc2)cc2cccnc12 ?
nsP2pro inh: inactive

Results for Cc1cc(C)nc(NC(=S)N2CCN(c3ccc(F)c(F)c3F)CC2)c1 ?
nsP2pro inh: inactive

Results for O=C(NCc1c(F)cc(F)cc1F)c1cn2c(c(O)c1=O)C(=O)N1C3CCC(C3)OC1C2 (configuration not stated) ?
nsP2pro inh: inactive

How did CCN(CC)C(=O)C(c1ccccc1)N1CCN(c2ccc(NC(=O)c3ccccc3-c3cccnc3)cc2F)CC1 (configuration not stated) do in these assays?
nsP2pro inh: inactive

What do the screens show for `Cc1cc(C)nc(NC(=S)N2CCN(c3ccc([N+](=O)[O-])c4cccnc34)CC2)c1`?
nsP2pro inh: inactive

How did COC(=O)c1c(-c2cccs2)csc1NC(=O)c1ccc(OC)c(OC)c1 do in these assays?
nsP2pro inh: 13µM

What do the screens show for `N#Cc1ccc(-c2ccc(CNc3ccc(N4CCOCC4)cc3)o2)cc1`?
nsP2pro inh: inactive

Results for Cc1cnc(-c2ccccc2C(F)F)nc1NCC1CN(c2cnccn2)C1 ?
nsP2pro inh: inactive

What do the screens show for `COc1cc(O)c(C(CC(=O)N2CCCC(c3ccccc3)C2)c2ccc3c(c2)OCO3)c(OC)c1` (configuration not stated)?
nsP2pro inh: inactive

What do the screens show for `O=S(=O)(N[C@H]1[C@H](O)[C@H](O)C[C@@H]1c1ccc(C(F)(F)F)nc1)c1ccc(Cl)cc1`?
nsP2pro inh: inactive

What do the screens show for `CC(C)[C@@H]1C[C@@H]2C[C@@H](Nc3ccccn3)C[C@]2(c2ccccc2)CO1`?
nsP2pro inh: inactive

Results for [2H]C([2H])([2H])C(CCC[C@@H](C)[C@H]1CC[C@H]2/C(=C/C=C3\C[C@@H](O)C[C@H](O)C3=C)CCC[C@]12C)C([2H])([2H])[2H] ?
nsP2pro inh: inactive

Results for O=C(Nc1ccccc1)NC1CCCN(c2ccc3nnc(-c4ccccc4)n3n2)C1 (configuration not stated) ?
nsP2pro inh: inactive

What do the screens show for `NCC(=O)N1CCC2(CC1)CN(C(=O)Cc1cccc(Cl)c1)CCO2`?
nsP2pro inh: inactive

What do the screens show for `O=C(O)c1cc(O)c(O)c(O)c1`?
nsP2pro inh: 12µM!

How did O=C(C[C@@H]1CCNC[C@@H]1Cc1cc(CN2CCCCC2)on1)NCc1cccs1 do in these assays?
nsP2pro inh: inactive

How did CCC[C@@H](NC(=O)[C@@H]1[C@H]2CCC[C@@H]2CN1C(=O)[C@@H](NC(=O)[C@@H](NC(=O)c1cnccn1)C1CCCCC1)C(C)(C)C)C(=O)C(=O)NC1CC1 do in these assays?
nsP2pro inh: 7.9µM

What do the screens show for `COc1ccccc1CNc1nc2c(S(=O)(=O)c3ccc(C)c(C)c3)nnn2c2ccc(Cl)cc12`?
nsP2pro inh: inactive

What do the screens show for `CC(=O)O[C@H]1C[C@@H](O)C(C)(C)C2C[C@@H](OC(C)=O)[C@]3(C)C(CC[C@@]4(C)[C@H](c5ccoc5)OC(=O)[C@H]5O[C@]543)[C@]21C` (some centres not stated)?
nsP2pro inh: inactive

Results for O=C(NCc1ccc(OC(F)(F)F)cc1)C1c2c(F)cccc2C(=O)N1CCc1ccccn1 (configuration not stated) ?
nsP2pro inh: inactive

Results for Fc1ccc(C(c2nnc(-c3ccccc3)o2)N2CCN(c3cccc(Cl)c3)CC2)cc1 (configuration not stated) ?
nsP2pro inh: inactive

How did CC(=O)OC1CCC2(C)C(CCC3(C)C2CC=C2C4C(C)C(C)CCC4(C)CCC23C)C1(C)C(=O)O (configuration not stated) do in these assays?
nsP2pro inh: 1.2µM

How did CCn1c(=O)cc(OCC(=O)NCc2ccccc2OC)c2ccccc21 do in these assays?
nsP2pro inh: inactive

Results for CCN(CC)C(=O)[C@]1(c2ccccc2)C[C@H]1CN ?
nsP2pro inh: inactive

Results for CCOC(=O)c1nn(-c2ccc(OC)cc2)c(=O)c2c(N)scc12 ?
nsP2pro inh: 11µM

What do the screens show for `N#Cc1cccc(-c2ccc(NC(=O)c3cccs3)cn2)c1`?
nsP2pro inh: inactive

How did Cn1cc(-c2cnc(Nc3ccc(F)c(Cl)c3)c3c2CCO3)cn1 do in these assays?
nsP2pro inh: 8.9µM

Results for N[C@@H](Cc1ccccc1)C(=O)Nc1ccc(Cl)cc1C(=O)c1ccc[nH]1 ?
nsP2pro inh: inactive

Results for C=C1C(OC(C)=O)C(=O)C2C(C)(C)C(O)CCC2(C)C1CC(OC(C)=O)/C(C)=C/COC(C)=O (configuration not stated) ?
nsP2pro inh: inactive

Results for COc1ccc(C(=O)NCC(c2ccco2)S(=O)(=O)c2cccs2)cc1OC (configuration not stated) ?
nsP2pro inh: inactive

Results for O=C1N/C(=C\c2ccco2)C(=O)N1Cc1ccccc1 ?
nsP2pro inh: 13µM

Results for CCC1c2nccn2CCCN1C(=O)c1ocnc1C (configuration not stated) ?
nsP2pro inh: inactive

What do the screens show for `Cn1nnc(-c2ccc(-c3ccc(N4C[C@H](CO)OC4=O)cc3F)cn2)n1`?
nsP2pro inh: inactive

Results for CCO/N=C(\C(=O)N[C@@H]1C(=O)N2C(C(=O)O)=C(Sc3nc(-c4cc[n+](C)cc4)cs3)CS[C@H]12)c1nsc(NP(=O)(O)O)n1 ?
nsP2pro inh: 11µM
